Screening data as filed in PubChem BioAssay.
HT1080NT lethal – kills 2HG-producing HT-1080-NT fibrosarcoma cells | HT-1080-NT fibrosarcoma viability, CellTiter-Glo ATP luminescence, 48 h | actives 1.6% (n = 360,000) | Potency, µM (top dose mostly 46.1 µM), inactives show at the top dose activity, negative = less viability, usual class: cytotoxic | AID 686970;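 also: NT is the 2HG producing partner of a matched IDH1 knockdown line; 0% = DMSO-treated cells and -100% = media-only wells without cells; nearly all actives have a fitted effect of over 55% in size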
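Toxicity toward the 2HG-producing NT line was scored as %Activity, normalised to DMSO and no-cell wells, from CellTiter-Glo luminescence after 48 hours' treatment.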
HT1080 IDH1KD tx – toxicity to HT-1080 IDH1 knockdown cells (counter line); HT-1080 IDH1 knockdown viability, ATP luminescence, 48 h; Potency, µM (titrated, usually from 46.1 µM), inactives show top-dose activity, negative = toxicity, actives largely listed as cytotoxic; actives 2% (n = 360,000);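 also: 0% = DMSO wells and -100% = cell-free medium wells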
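Viability of IDH1-knockdown HT-1080 fibrosarcoma cells was assessed by CellTiter-Glo after 48 h at 37 °C with titrated compound; concentration-effect curves were classified by fit quality and response size.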
DT40 TDP1 no CPT – qHTS for Inhibitors of human tyrosyl-DNA phosphodiesterase 1 (TDP1): qHTS in cells in absence of CPT | DT40 Tdp1-/- hTDP1 cells, no CPT, ATP luminescence, 48 h | Potency, µM (series often up to 46.2 µM), for inactives: at the highest dose activity change, negative = growth inhibition, most hits filed as inhibitors | actives 15% (n = 420,000) | AID 686978, 2013; also: nearly all actives have a fitted effect of over 55% in size
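Camptothecin absent (DMSO only). Human TDP1-complemented DT40 knockout cells, 400 cells/well, 37 °C for minimum 48 hr; ATP measured via CellTiter-Glo, 30 min dark incubation, luminescence.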
TDP1 cell CPT – growth inhibition of DT40 Tdp1-/-;hTDP1 cells with camptothecin (screen for TDP1 inhibitors); chicken DT40 Tdp1-/-;hTDP1 cells + 20 nM CPT, ATP luminescence, 48 h; Potency, µM (highest dose often 46.2 µM), for inactives: top-dose activity change, negative = growth inhibition, hits mostly inhibitors; actives 12% (n = 420,000); also: nearly all actives have a fitted effect of over 55% in size
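Chicken DT40 Tdp1-/- cells complemented with human TDP1, 400 cells/well, exposed to compounds plus 20 nM camptothecin for at least 48 h at 37 C; viability read as ATP content by CellTiter-Glo luminescence.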
KB-V1 cytotox – KB-V1 MDR subline cytotoxicity. KB-V1 MDR cells viability, CellTiter-Glo, 72 h. Potency, µM (titrated, usually from 46.1 µM), usual class: cytotoxic. actives 3.4% (n = 400,000); also: nearly all actives have a fitted effect of over 60% in size
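Luminescent ATP read-out (CellTiter-Glo, 10 min) measures survival of drug-selected KB-V1 MDR cells after 72 h, 37 degrees C compound exposure. Medium: phenol-red-free DMEM, 10% FBS. Values from fitted concentration-response curves.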
KB-3-1 cytotox – kills parental KB-3-1 adenocarcinoma cells | KB-3-1 viability, CellTiter-Glo ATP luminescence, 72 h | Potency, µM (doses to about 46.1 µM), most hits filed as cytotoxic | actives 1.4% (n = 400,000); also: nearly all actives have a fitted effect of over 60% in size
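Here the drug-naive KB-3-1 line serves as comparator for MDR sub-line selectivity; cells received compound titrations, 72 h at 37 °C, then CellTiter-Glo readout.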
An asterisk follows results filed as active; i = inactive; ? = inconclusive; · = no result shown; [ ] = remark or other dose. Shown are actives, neighbours in structure and some others; about 19% of the full set was active somewhere. Calls follow the shape of the dose curve; as a rule, active = well fitted curve in the direction sought with a large enough effect; inconclusive = small, poorly fitted or top-dose-only effect, or another doubt; inactive = no such curve, though single readings can be large; an effect the other way counts as inactive or inconclusive. Unless noted, % is scaled to controls: 0 for no effect and ±100 for the full control effect; potency is read from the fitted curve at half-maximal effect.

SMILES | HT1080NT lethal | HT1080 IDH1KD tx | DT40 TDP1 no CPT | TDP1 cell CPT | KB-V1 cytotox | KB-3-1 cytotox
COc1ccc(-c2ccc(=O)n(CC(=O)NC3CCc4ccccc43)n2)cc1OC (centres undefined) | 10.8% | 8.9% | 4.7% | -3.1% | ? | i
CC(C)NC(=O)NC(=O)CSc1nnc(COc2ccccc2F)n1C(C)C1CC2CCC1C2 (centres undefined) | ? | ? | 10µM* | 10µM* | i | ?
CSc1nc(NC(C)(C)C)nc(N2CCOCC2)n1 | -7.4% | 0.0% | ? | ? | i | i
COCCNc1nc(NCc2ccccc2)nc2ccsc12 | -29.0% | 0.0% | 9.2µM* | 20.6µM* | ? | i
COc1ccc(-c2cn3c(n2)sc2cc(C(=O)NCC(C)c4ccccc4)ccc23)cc1 (centres undefined) | · | · | 5.8µM* | ? | · | ·
COCCNC(=O)C1(C)CCCN(C(=O)c2ccccc2C(F)(F)F)C1 (centres undefined) | ? | 24.6% | 1.1% | -19.4% | i | i
CCCCCn1c(=S)[nH]c2cc(C(=O)N3CCCC3)ccc2c1=O | 24.4% | 3.9% | -10.4% | 2.1% | ? | i
Cc1ccc(C(c2c(O)cc(C)n(Cc3ccco3)c2=O)N2CCC(C)CC2)cc1 (centres undefined) | · | · | -13.1% | 2.5% | i | i
Cc1cc(OCC(=O)Nc2ccccc2C(N)=O)c2c(C)cc(=O)oc2c1 | 2.4% | 3.6% | 23.1µM* | ? | ? | i
CCN(CC)C(=S)SCC(=O)Nc1ccc(F)cc1 | 1.2% | -1.1% | ? | 20.6µM* | i | i
Cc1cc(C)n(C(C)CC(=O)N2CCc3ccccc32)n1 (centres undefined) | 4.8% | 3.6% | ? | -2.7% | i | i
O=C1CC2(CCN(C(=O)c3ccccc3Cl)CC2)Oc2ccccc21 | 1.6% | 5.5% | ? | ? | i | i
CCCCN(C(C)=O)c1ccc2c(c1)C1CC2CCN1C(=O)OCc1ccccc1 (centres undefined) | -13.6% | -24.4% | 3.66µM* | 2.06µM* | i | i
CCCCC(CC)CNC(=O)c1cc2ccccc2c(=O)o1 (centres undefined) | 13.2% | 2.2% | ? | -5.0% | i | i
COc1cccc(NC(=O)c2nc(SC)ncc2Cl)c1 | 3.9% | -1.7% | ? | ? | ? | i
CCNc1nc(C#N)nc(N2CCCCC2)n1 | · | · | ? | ? | i | i
CN(Cc1ccc(C#CCCO)cc1)CC1CCCN(CCc2ccc(Cl)cc2)C1 (centres undefined) | 25.9µM* | ? | 14.6µM* | 18.4µM* | i | i
COc1cccc(N2CCN(C3C(=O)c4ccccc4N3C(C)=O)CC2)c1 (centres undefined) | · | · | ? | ? | i | i
Cc1nn(Cc2c(F)c(F)c(F)c(F)c2F)c(C)c1NC(=O)c1ccc(COc2ccc(F)cc2)o1 | 2.9%[9.24 µM] | ? | 20.6µM* | 16.4µM* | i | i
C#CCN(C[C@@H]1[C@@H](OC(=O)NCc2ccccc2F)[C@@H](OC(=O)NCc2ccccc2F)Cn2c(=O)n(CCCCCC)c(=O)n21)S(=O)(=O)c1ccc(C)cc1 | -2.3% | 8.4% | 11.6µM* | ? | i | i
Cc1cccc(C(=O)NCc2nnc(SCC(=O)NC3=NCCS3)n2C)c1 | -2.4% | 13.7% | 16.4µM* | ? | i | i
CCN(c1ccccc1)S(=O)(=O)c1cccc(C(=O)NCC(c2cccs2)N2CCOCC2)c1 (centres undefined) | 5.8% | -0.3% | ? | 20.6µM* | ? | ?
COc1ccc(C(C)(NC(C)=O)c2nc(-c3cccc(C(F)(F)F)c3)cs2)cc1 (centres undefined) | ? | ? | ? | ? | i | i
CCn1c(SCC(=O)Nc2ccc3c(c2)OCCO3)nnc1C1CC1 | 28.9% | 13.3% | -5.8% | 6.0% | i | i
CCOC(=O)C1CCN(CCCSc2ccccc2)CC1 | 4.1% | 1.4% | 0.6% | 2.5% | ? | i
SMILES | HT1080NT lethal | HT1080 IDH1KD tx | DT40 TDP1 no CPT | TDP1 cell CPT | KB-V1 cytotox | KB-3-1 cytotox
O=C(Nc1ccccc1)c1cc(S(=O)(=O)Nc2cccnc2)ccc1Cl | 9.3% | 23.2% | -17.0% | -6.4% | i | i
O=C1CCC(OCc2ccccc2)CCN1CC[C@@H](Sc1ccccc1)c1ccccc1 (some centres undefined) | ? | ? | ? | ? | ? | i
O=C(c1ccco1)N1CCN(C(=O)c2ccco2)C1=S | ? | 16.4µM* | 5.8µM* | 2.59µM* | 16.4µM* | 11.6µM*
Cc1ccc(C(=O)N/C(=C\c2ccc(-c3cccc([N+](=O)[O-])c3)o2)C(=O)NC(C)(C)C)cc1 | -0.8% | -9.1% | 16.4µM* | 14.6µM* | i | i
CS(=O)(=O)N1CCN(c2ccccc2NC(=O)c2ccc(-c3ccc(Br)cc3)o2)CC1 | -0.9% | ? | ? | ? | 2.59µM* | i
O=C(CCCOc1ccc(Br)cc1)Nc1nnc(C2CC2)s1 | -0.6% | -1.9% | -5.5% | -13.0% | ? | i
COc1ccc(CNC(=O)CNC(C)c2ccc(F)cc2)cc1 (centres undefined) | -2.2% | 5.2% | -2.7% | -10.1% | i | i
CN(C)S(=O)(=O)c1cccc(NC(=O)Cc2ccc(Cl)cc2)c1 | 3.0% | 2.3% | ? | ? | 20.6µM* | i
CCOC(=O)c1cc(C)n(Cc2cccc(OC)c2OC)c1C | -9.6% | -19.5% | ? | ? | ? | i
Clc1ccc(OCCn2cnc3ccccc32)cc1 | -13.8% | -13.8% | 18.4µM* | 23.1µM* | i | i
CCOC(=O)c1c(C)c(C)n(Cc2cccc(OC)c2OC)c1C | -0.9% | -4.3% | 23.1µM* | ? | ? | i
O=C1C(O)CC2c3ccccc3CC3(CCCC3)N12 (centres undefined) | -1.6% | 1.4% | -20.4% | ? | i | i
Cc1ccc(NC(=O)CSc2nc3ccccc3c(=O)n2CCCN2CCCCC2)cc1Cl | 23.1µM* | ? | 20.6µM* | 20.6µM* | ? | i
